Source: PubChem BioAssay AID652104 (National Center for Advancing Translational Sciences (NCATS), 2013)
The whole screen tested about 410,000 compounds, of which about 7,200 (1.8%) were called active. About 7% were inconclusive and are not listed. Calls follow the shape of the dose curve; as a rule, active = well fitted activation curve with a large enough effect; inconclusive = small, poorly fitted or top-dose-only effect, or another doubt; inactive = no such curve, though single readings can be large or run the other way. Many of the other results were omitted from the sample, so actives are more common in it than they were.

Assay: qHTS of TDP-43 Inhibitors; also: nearly all actives have a fitted effect of over 50% in size; as to growth rescue (activation): % of control where 0% means no effect
Conditions: TDP-43 expressing yeast growth rescue, BacTiter-Glo, 24 h; series mostly up to 46.1 µM; growth rescue (activation): at the top concentration
Outline: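 Yeast cells expressing TDP-43 under galactose induction are exposed to compounds for 24 hr at 30 deg C. BacTiter-Glo luminescence measures growth, so protective compounds score as activators.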
Potency is read from the fitted curve at half-maximal effect.

| Compound | growth rescue (activation) | Potency |
| --- | --- | --- |
| O=C(Nc1c(C(=O)N2CCN(c3ccc(F)cc3)CC2)oc2ccccc12)c1ccco1 | 0% (inactive) |  |
| Cc1cccc(CNC(=O)c2sc(=O)n(Cc3ccccc3C)c2C)c1 | 2.11% (inactive) |  |
| COc1ccc(NC(=O)N2CCCC(c3nc(-c4ccc(F)cc4)no3)C2)cc1 (configuration not stated) | -8.68% (inactive) |  |
| Clc1cccc(-n2ncc3c(NCCc4ccccc4)ncnc32)c1 | 0% (inactive) |  |
| Cc1cc2nc(-c3ccc(F)cc3)c(Cc3ccsc3)n2c(C)c1Br | 13.7% (inactive) |  |
| Cc1ccc(S(=O)(=O)NCC(=O)N2CCOCCOCCOCCOCC2)cc1 | -6.52% (inactive) |  |
| O=C(NC1(C(F)(F)F)NC(=O)N(Cc2cccnc2)C1=O)c1ccccc1Cl (configuration not stated) | 5.43% (inactive) |  |
| O=C(NNc1nc(N2CCCC2)nc(N2CCCC2)n1)c1ccccc1 | 5.54% (inactive) |  |
| COCOCCn1cc(CN2CCS(=O)(=O)N(Cc3ccc(-c4ccc(OC)cc4)cc3)C(CC(C)C)C2=O)nn1 (configuration not stated) | 25.3% (inactive) |  |
| COCCNc1nc(-c2ccccc2)nc2c1oc1ccccc12 |  | 12.6 µM (active) |
| COc1ccc(CC(=O)N2CC(=O)Nc3ccc(Br)cc3C2c2ccc(F)cc2)cc1OC (configuration not stated) | -19.6% (inactive) |  |
| COc1ccc([C@H]2CC(=O)C=C(c3ccc(OC(F)(F)F)cc3)C2)cc1OC |  | 14.1 µM (active) |
| CC(=O)N1CCCc2cc(S(=O)(=O)Nc3ccc(Cl)cc3F)ccc21 | 26.2% (inactive) |  |
| O=C(Nc1nnc(S(=O)(=O)N2CCCc3ccccc32)s1)c1cccc(F)c1 | 18.6% (inactive) |  |
| COc1cc(OC)cc(-c2nc3nc(C)c(CCC(=O)Nc4ccccc4)c(C)n3n2)c1 | 1.76% (inactive) |  |
| CCOc1ccccc1C(=O)NC1(C(F)(F)F)NC(=O)N(CCc2ccc(OC)c(OC)c2)C1=O (configuration not stated) | 13.2% (inactive) |  |
| Cc1cc(OC(=O)c2ccccc2)c([N+](=O)[O-])c(=O)[nH]1 | -3.46% (inactive) |  |
| COc1cccc(-c2cnc3c(NC(C)=O)cc(-c4cccc(NC(C)=O)c4)cn23)c1 | 0% (inactive) |  |
| CCCN1C(=O)C(O)(CC(=O)c2ccc(CC)cc2)c2cc(Br)ccc21 (configuration not stated) |  | 25.1 µM (active) |
| Cc1nnc(SCc2cccc(Cl)c2)n(N)c1=O | -2.32% (inactive) |  |
| Cc1cccc2cc3c(N)c(C(=O)N4CCCc5ccccc54)sc3nc12 |  | 15.8 µM (active) |

| Compound | growth rescue (activation) | Potency |
| --- | --- | --- |
| CCCCN1C(=O)c2[nH]nc(-c3ccccc3O)c2C1c1cccc(OCc2ccccc2)c1 (configuration not stated) | 0% (inactive) |  |
| CCC(=O)N1CCc2cc(Br)cc(S(=O)(=O)NCc3ccc(Cl)cc3)c21 | 22% (inactive) |  |
| Cc1ccc(NC(=O)COc2coc(CN3CCc4ccccc4C3)cc2=O)cc1Cl | -7.54% (inactive) |  |
| COc1ccccc1-c1cc(C(F)(F)F)nc(S(=O)(=O)CCCC(=O)Nc2ccc(F)cc2F)n1 |  | 14.1 µM (active) |
| COc1ccc(Cl)cc1NC(=O)c1cccc(N2C(=O)C3CC=CCC3C2=O)c1 (configuration not stated) |  | 11.2 µM (active) |
| CCn1c(COc2ccc(OC)cc2)nnc1SCC(=O)Nc1cc(OC)ccc1OC |  | 17.8 µM (active) |
| CCNC(=O)Cn1nc(C)n2c(cc3c(OC)cccc32)c1=O | 18.2% (inactive) |  |
| CCN(CC)C(=O)CSc1nc2ccsc2c(=O)n1Cc1ccccc1Cl | 13.3% (inactive) |  |
| Cc1cc(Nc2ccc(C)c(C)c2)n2ncnc2n1 | 14.1% (inactive) |  |
| Cc1ccc(-c2nnc3c4ccccc4c(C)nn23)cc1NC(=O)c1cccc(Br)c1 | 6.34% (inactive) |  |
| Cc1ccccc1OCC(=O)NCC(=O)OCC(=O)c1ccc2ccccc2c1 | -10.9% (inactive) |  |
| Cc1cc2oc(C(=O)N(Cc3ccc(Cl)cc3)Cc3ccco3)c(C)c2cc1Cl | 17.3% (inactive) |  |
| CC(C)NC(=O)C1CCC(Cn2c(=O)c3sccc3n(Cc3ccc(F)cc3)c2=O)CC1 (configuration not stated) | 17.9% (inactive) |  |
| Nc1ncc(S(=O)(=O)Nc2ccc(OC(F)(F)F)cc2)cn1 | 20.6% (inactive) |  |
| CCOc1c(Br)cc(/C=C2\C(=O)N(CCC#N)N=C2C)cc1OC | -3.23% (inactive) |  |
| CC(C)CNC(=O)COC(=O)c1ccccc1OCC(=O)Nc1ccc(Br)cc1 | 22.3% (inactive) |  |
| CC(C)Cn1cnc2c(SCc3ccc(Cl)cc3)nc(N)nc21 | 25.8% (inactive) |  |
| COc1ccc(Cl)cc1NC(=O)CSc1nc(=O)[nH]c2c1CCCC2 | 20.8% (inactive) |  |
| CN1CCN(c2ccc(CNS(=O)(=O)c3cccc(F)c3)cc2)CC1 | 7.06% (inactive) |  |
| CCC(=O)Nc1ccc(C)cc1-c1nc2ccccc2n(Cc2ccccc2)c1=O | 10.8% (inactive) |  |
| Cc1cccc(CC(=O)Nc2cccc(-c3cn4cccnc4n3)c2)c1 | 1.61% (inactive) |  |

| Compound | growth rescue (activation) | Potency |
| --- | --- | --- |
| COc1ccccc1N1CCN(c2ccc(=O)n(CC(=O)NCc3ccc(OC(C)C)cc3)n2)CC1 | -15.5% (inactive) |  |
| COC(=O)CN1C(=O)CSc2ccc(S(=O)(=O)Nc3cc(C)ccc3C)cc21 | -1.74% (inactive) |  |
| Cc1ccc(Cl)cc1NC(=O)/C(C#N)=C\c1cn(Cc2ccc(F)cc2)c2ccccc12 | 21.4% (inactive) |  |
| O=C(COC(=O)c1ccc(Oc2ccccc2)cc1)Nc1nnc(-c2ccccc2)o1 |  | 22.4 µM (active) |
| COc1ccc(CNC(=O)CCc2c(C)nn(-c3ccc(N4CCCC4)nn3)c2C)cc1 | 3.38% (inactive) |  |
| COc1ccc(OC)c(C(=O)c2ccc(Cl)cc2)c1 |  | 12.6 µM (active) |
| Cc1nnc(NC(=O)CSc2nc3c([nH]c4ccccc43)c(=O)n2-c2cccc(Cl)c2)s1 | 27.2% (inactive) |  |
| O=c1cc(-c2ccccc2)n2c(SCc3ccccc3)nnc2[nH]1 | 19% (inactive) |  |
| O=C(NCCc1ccccc1)c1ccc2c(c1)N(Cc1ccc(F)cc1)C(=O)c1ccccc1S2(=O)=O | 3.53% (inactive) |  |
| CC(C)C1C(=O)N(Cc2cn(CCC3OCCO3)nn2)CCS(=O)(=O)N1Cc1ccc(-c2ccccc2C(F)(F)F)cc1 (configuration not stated) |  | 35.5 µM (active) |
| CSc1cccc(NC(=O)CSc2ccccc2)c1 |  | 14.1 µM (active) |
| COc1ccc(-c2ccc(CN3C(C(C)C)C(=O)N(Cc4cn(CC5CCCCC5)nn4)CCS3(=O)=O)cc2)cn1 (configuration not stated) | 18.7% (inactive) |  |
| COc1ccc([N+](=O)[O-])cc1NC(=O)COC(=O)/C=C/c1ccco1 | 9.61% (inactive) |  |
| CCOC(=O)c1cc(-c2ccccc2)n(CCC(=O)Nc2ccccc2CC)c1C | -0.302% (inactive) |  |
| CC(=O)c1ccc(N2CCN(CC(=O)Nc3ccccc3N3CCOCC3)CC2)cc1 | -6.9% [at 9.22 µM] (inactive) |  |
| COCCN(Cc1ccco1)C(=O)Cn1ncc2c([nH]c3ccccc32)c1=O | 13% (inactive) |  |
| O=C1C2C3C=CC(C3)C2C(=O)N1c1ccc(S(=O)(=O)Nc2nccs2)cc1 (configuration not stated) | -11.2% (inactive) |  |
| CCc1cc2c(cc3c(=O)n(CC(=O)N4CCN(c5cc(Cl)ccc5C)CC4)ncn32)s1 | 11.6% (inactive) |  |
| CC(C)(CNC(=O)Cc1ccc(Cl)cc1Cl)N1CCOCC1 | -19.1% (inactive) |  |
| Cc1nn(C)c2c1c(C(F)(F)F)cc(=O)n2C(C)C(=O)NCc1ccc(Cl)cc1 (configuration not stated) | 2.64% (inactive) |  |
